# Data as given in PubChem BioAssay AID372 (MTDP, 2006).
# The whole screen tested about 100,000 compounds, of which about 770 (0.77%) were called active. The entries come from a sample that favours actives as a whole. Unmarked numbers belong to inactive results. Rule as the data show it: active = inhibition above about 50%; inactive = the rest.
# Target: Gag-Pol polyprotein (Human immunodeficiency virus type 1 group M subtype B (isolate HXB2)) (UniProt P04585)
# Experiment: RNase H inhibition, HIV 1 Gag Pol polyprotein, FRET biochemical assay, screening (AID 372)
# Details: HIV-1 RT RNase H, FRET RNA/DNA substrate fluorescence; at 10 µM; active compounds read high
row,SMILES,inhibition
1,CC(=O)/C=C/c1ccc(-c2cc(Cl)ccc2Cl)o1,54% (active)
2,Cc1cc(/C=C2/C(=O)NC(=O)N(Cc3ccco3)C2=O)c(C)n1-c1ccc([N+](=O)[O-])cc1,14%
3,CCOc1cc(/C=C2\SC(=S)N(/N=C/c3ccc(O)c(OCC)c3)C2=O)ccc1O,20%
4,CCOc1c(Br)cc(/C=C2N=C(/C=C/c3ccccc3)OC/2=O)cc1OC,9%
5,CCOc1cc(/C=N/NC(=O)C(=O)NCc2ccc(Cl)cc2)ccc1O,1%
6,N#C/C(=C/c1ccc(-c2ccccc2[N+](=O)[O-])o1)C(=O)NCc1ccccc1,27%
7,COc1cccc(C(=O)Nc2ccc(-c3nc4cc(C)ccc4o3)c(O)c2)c1,36%
8,FC(F)(F)Oc1ccc(N=Cc2ccc(Br)s2)cc1,8%
9,Cc1ccc(N2C(=O)NC(=O)/C(=C/c3cn(CC(=O)Nc4ccccc4)c4ccccc34)C2=O)cc1,43%
10,Cc1cc(C)c2nc3s/c(=C\c4ccc(Cl)cc4Cl)c(=O)n3c2c1,0%
11,COc1ccc(CC(=O)N/N=C/c2ccc(I)o2)cc1,0%
12,COc1cc(/C=C2\C(=O)NC(=O)N(C(C)(C)C)C2=O)cc(OC)c1O,18%
13,CCOc1ccc(C(=O)Nc2ccc(NC(=O)c3ccccc3)cc2)cc1[N+](=O)[O-],56% (active)
14,Cc1sc2nc(SCC(=O)NCCO)[nH]c(=O)c2c1C,2%
15,C=CCN1C(=O)/C(=C\c2ccc(OCc3ccccc3C)c(OC)c2)SC1=S,16%
16,Cc1cc2nc(-c3ccc(NC(=O)c4cccc([N+](=O)[O-])c4C)cc3)oc2cc1C,15%
17,COC(=O)c1ccccc1NS(=O)(=O)c1ccccc1,57% (active)
18,CC(=O)N/N=C/c1ccc(-c2ccc([N+](=O)[O-])cc2Br)o1,13%
19,CCn1c(=O)sc2cccc(Cl)c21,50% (active)
20,O=C(Nc1cccc(Cl)c1Cl)c1ccc(Br)o1,16%
21,COc1ccc2ccccc2c1/C=C1\SC(=Nc2cccc(Cl)c2C)NC1=O,35%

row,SMILES,inhibition
1,O=C(NC(=S)Nc1cc([N+](=O)[O-])ccc1F)c1cccc(I)c1,4%
2,O=C(COc1ccc(Br)cc1)Nc1ccc(-c2nc3cc(Cl)ccc3o2)cc1,59% (active)
3,COC(=O)C1=C(C(=O)OC)SC(=C2C(=S)C(C)(C)N(C(=O)/C=C/c3ccc(OC)c(OC)c3)c3ccc(OC)cc32)S1,53% (active)
4,O=C(Cc1ccc(Cl)cc1)Nc1ccc2oc(-c3ccc(Cl)cc3)nc2c1,29%
5,COC(=O)c1ccc(-c2ccc(/C=C3\SC(=O)N(c4ccccc4)C3=O)o2)cc1,57% (active)
6,O=C1C2C3C=CC(CC3)C2C(=O)N1/N=C/c1ccccc1I (stereo unspecified),59% (active)
7,N#CC1=C(N)Oc2c(ccc3ccccc23)C1c1ccccc1Cl (stereo unspecified),29%
8,C=C(C)C(C)(C#CCN1CCCCC1)OC(C)=O (stereo unspecified),8%
9,COc1cc(-c2csc(/C(C#N)=C/Nc3cccc(F)c3)n2)ccc1O,57% (active)
10,Cc1ccc(N[C@H]2OC[C@H](O)[C@H](O)[C@H]2O)cc1[N+](=O)[O-],6%
11,CCOc1ccc(NC(=O)c2c(N)sc(-c3ccccc3)c2C)cc1,23%
12,O=C(Nc1ccc(F)cc1)c1sc2cc(Cl)ccc2c1Cl,6%
13,CC1=NN(c2ccccc2)C(=O)C1C(c1ccccc1)C(C#N)C#N (stereo unspecified),54% (active)
14,O=C(c1cc(-c2ccccc2)nc2ccccc12)N1CCc2ccccc2C1,9%
15,O=C(N/N=C/c1ccc2ccccc2c1)c1ccc(O)cc1,12%
16,Cc1ccc(-n2c(C)cc(/C=C(/C#N)C(=O)Nc3ccc(Cl)cc3)c2C)cc1C,8%
17,Cc1ccc(-c2nc3cc(NC(=O)/C=C/c4ccco4)ccc3o2)cc1,12%
18,O=C(Nc1ccc(Cl)c(Cl)c1)OCCOc1ccccc1Cl,48%
19,O=C(c1ccc(Cl)c(Cl)c1)c1ccc(N2CCCCC2)c([N+](=O)[O-])c1,19%
20,O=C(O)c1cccc(N2C(=O)c3cccnc3C2=O)c1,0%
21,CCOCCOC(=O)C1=C(C)NC2=C(C(=O)CC(c3ccc(OC)cc3)C2)C1c1cccc(OC)c1OC (stereo unspecified),5%

row,SMILES,inhibition
1,CS(=O)(=O)N(CC(=O)N1CCCC1)c1cccc(Cl)c1,6%
2,CC(C)(O)C#CCN1CCOCC1,0%
3,O=C(CCN1C(=O)c2ccccc2C1=O)N1CCN(C/C=C/c2ccccc2)CC1,5%
4,O=C(Nc1ccccc1NC(=O)c1ccccc1)c1ccccc1,0%
5,Cc1ccc2nc(/C(C#N)=C/c3ccc(-c4cc([N+](=O)[O-])ccc4O)o3)[nH]c2c1,6%
6,COC(=O)c1c(C)oc2cc(Br)c(OC(=O)c3cccc([N+](=O)[O-])c3)cc12,0%
7,O=C(Nc1ccc2nn(-c3ccc(F)cc3)nc2c1)c1ccc(Cl)c([N+](=O)[O-])c1,52% (active)
8,CC(=O)Nc1ccc(-c2nc(-c3ccccc3)c3cc(NC(C)=O)ccc3n2)cc1,8%
9,O=C(Nc1ccc(-c2cc3ccccc3oc2=O)cc1)c1ccc(Cl)c(Cl)c1,0%
10,CCCOc1ccc(/C=C2\C(=O)N(c3ccc(S(N)(=O)=O)cc3)N=C2C)cc1OC,6%
11,O=C1/C(=C\c2ccc(O)c(O)c2)SC(=S)N1Cc1ccccc1,73% (active)
12,Cc1c(Cl)cccc1-c1ccc(C(=O)Nc2ccc(-c3nc4ccccc4o3)cc2)o1,54% (active)
13,CCN(CC)c1ccc(/C=N/Nc2nc(-c3cc4cccc(OC)c4oc3=O)cs2)c(O)c1,53% (active)
14,CCOc1ccc(NC(=O)c2ccc(-c3ccc([N+](=O)[O-])cc3OC)o2)cc1,36%
15,CC1(C)Cc2cc3c(=O)[nH]c(=S)[nH]c3nc2CO1,0%
16,Cc1ccc(C)n1-c1ccccc1C(=O)O,15%
17,Cc1c(/C=C2/C(=O)NC(=O)N(Cc3ccco3)C2=O)c2ccccc2n1CC(N)=O,27%
18,Cc1ccc(-n2c(C)cc(/C=C3/SC(=S)NC3=O)c2C)cc1,5%
19,COc1c(Cl)cc(C(=O)Nc2cccc(-c3nc4cc(C)cc(C)c4o3)c2)cc1Cl,20%
